A selection: hits, their analogues and other compounds. The true share with any hit is near 6.4%.
RORgamma inh = ROR gamma (mouse) transcription inhibition; P51450; Drosophila S2 Gal4-RORgamma UAS-luciferase reporter, 20 h; Potency, µM (doses to about 53.6 µM), actives largely listed as inhibitors; actives 5.4% (n = 310,000); AID 2551; further: nearly all actives have a fitted effect of over 60% in size
Target sequence (P51450 whole entry, looked up, the tested form may be a part): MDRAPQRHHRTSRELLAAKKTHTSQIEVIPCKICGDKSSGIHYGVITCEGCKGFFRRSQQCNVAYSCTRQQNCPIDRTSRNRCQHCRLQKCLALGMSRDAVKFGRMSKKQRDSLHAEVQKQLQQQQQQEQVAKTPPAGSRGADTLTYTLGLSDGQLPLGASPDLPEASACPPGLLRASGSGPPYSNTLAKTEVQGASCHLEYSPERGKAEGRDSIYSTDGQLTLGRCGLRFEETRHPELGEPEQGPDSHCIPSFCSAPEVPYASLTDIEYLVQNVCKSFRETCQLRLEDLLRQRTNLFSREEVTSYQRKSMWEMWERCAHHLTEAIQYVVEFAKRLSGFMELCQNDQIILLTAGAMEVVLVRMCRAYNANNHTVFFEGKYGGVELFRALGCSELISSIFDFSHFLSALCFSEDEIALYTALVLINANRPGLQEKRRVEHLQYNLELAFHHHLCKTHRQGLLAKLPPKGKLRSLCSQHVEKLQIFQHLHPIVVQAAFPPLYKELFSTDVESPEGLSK
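Drosophila Schneider cells stably carrying a metallothionein-driven Gal4 DBD–ROR gamma fusion and a UAS-Photinus luciferase reporter were exposed to compound for 1 hr, then induced with copper sulfate (700 uM final) for 20 hr at ambient temperature before luminescence reading.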
VP16 counter = counter-screen for ROR gamma inhibitors: Gal4-VP16 reporter | AID 2546 | actives 3.5% (n = 310,000) | Drosophila S2 Gal4-VP16 UAS-luciferase, luminescence, 20 h | Potency, µM (highest dose often 53.6 µM), hits mostly inhibitors;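 further: Gal4-VP16 expression switched on by copper sulfate through the metallothionein promoter; nearly all actives have a fitted effect of over 50% in size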
KinaseGlo FLuc = blocks Kinase-Glo luciferase, a counter-screen artifact. Q27757. Kinase-Glo luciferase, ATP luminescence, 8 min. actives 0.28% (n = 200,000). Potency, µM (top dose mostly 38.3 µM), usual class: inhibitors; further: nearly all actives have a fitted effect of over 60% in size
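Inhibition of Kinase-Glo luciferase light generation was assessed at 10 uM ATP in pH 7.2 imidazole buffer, with luminescence measured after eight minutes at ambient temperature.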
Each line names hits and unclear results; the compound was inactive in the other large screens. The call rests on the fitted dose curve; in most records, active means well fitted curve in the direction sought with a large enough effect; inconclusive means small, poorly fitted or top-dose-only effect, or another doubt; inactive means no such curve, though single readings can be large; an effect the other way counts as inactive or inconclusive.

O=C(CNC(=O)/C=C/c1ccccc1)N=Nc1c(O)n(Cc2ccccc2)c2ccccc12	none
CCn1ccc(C(=O)Nc2ncc(C)s2)n1	RORgamma inh 11µM, VP16 counter inconclusive (no result: KinaseGlo FLuc)
CCCCn1c(NCCO)nc2ccccc21	none
O=C(Cn1cnc2scc(-c3cccc([N+](=O)[O-])c3)c2c1=O)NCc1ccco1	none
CCC(C)NC(=O)CCn1c(=O)c2cccn2c2ccc(F)cc21 (stereo not drawn)	none (no result: KinaseGlo FLuc)
CCCCN1C(=S)NC[C@@H]1Cc1ccccc1	RORgamma inh 1.8µM, VP16 counter 7.9µM (no result: KinaseGlo FLuc)
CC(C)(C)CC(C)(C)c1cc(Cc2cc(C(C)(C)CC(C)(C)C)cc(-n3nc4ccccc4n3)c2O)c(O)c(-n2nc3ccccc3n2)c1	none (no result: KinaseGlo FLuc)
NC(=S)N/N=C/c1ccc(Br)o1	RORgamma inh 3.5µM, VP16 counter inconclusive
Cc1cccc(NNC(N)=S)c1	RORgamma inh inconclusive, VP16 counter 10µM
COc1ccc(C(=O)Nc2ccc(NC(=O)c3cccs3)cc2)cc1[N+](=O)[O-]	none
C=CCn1c(-c2ccc(Cl)cc2)cnc1SC(C)C(=O)NC(N)=O (stereo not drawn)	RORgamma inh inconclusive
O=C(NNC(=O)c1cc([N+](=O)[O-])ccc1Cl)c1cccnc1	none (no result: KinaseGlo FLuc)
CCC1=NN2C(=N)/C(=C\c3cccn3-c3ccc(C)c(C)c3)C(=O)N=C2S1	RORgamma inh 28.2µM
COC(=O)/C=C1\S/C(=N/N=C/c2ccco2)NC1=O	RORgamma inh 7.08µM
CCCCn1nnc(NC(=O)c2ccc(-c3ccccc3[N+](=O)[O-])o2)n1	none
COC(=O)c1ccc(Cn2nc(-c3cc(C)ccc3C)ccc2=O)cc1	none (no result: KinaseGlo FLuc)
S=C(NCc1ccco1)Nc1cc(-c2ccccc2)[nH]n1	RORgamma inh 6.3µM, VP16 counter inconclusive
COCCNc1nnc(SCC(=O)Nc2sc3c(c2C(=O)c2ccccc2)CCCC3)s1	RORgamma inh 16µM, VP16 counter inconclusive
Cc1ccc(C)c(NC(=S)N/N=C/C(C)c2ccccc2)c1 (stereo not drawn)	RORgamma inh 0.562µM, VP16 counter 7.08µM
CCn1c(CNc2ccc(C(=O)O)cc2)nc2ccccc21	RORgamma inh 10µM
Cc1ccc(Cl)cc1-n1ncc2c(NNC(=O)c3ccco3)ncnc21	RORgamma inh inconclusive
COCCNC(=S)N/N=C(\C)c1cc2ccccc2o1	RORgamma inh 5.01µM, VP16 counter 4.47µM
COc1ccc(S(=O)(=O)N/N=C(/C)c2ccncc2)cc1	none (no result: KinaseGlo FLuc)
CN(c1ccc(C(=O)NCC2CCCO2)cc1)S(=O)(=O)c1ccccc1 (stereo not drawn)	none
Cc1ccc(-n2c(C)nc3c(cnn3-c3ccc(F)cc3)c2=O)cc1C	RORgamma inh inconclusive, VP16 counter 6.3µM
NC(=S)N/N=C/c1ccc(-c2cc(Cl)c(Cl)cc2Cl)o1	RORgamma inh 0.56µM, VP16 counter 1.1µM
Cc1ccc(NC(=O)O/N=C/c2ccc(F)cc2)cc1	none (no result: KinaseGlo FLuc)
Cc1c([N+](=O)[O-])cc(C(=O)Nc2ccc(NC(=O)c3ccco3)cc2)cc1[N+](=O)[O-]	none (no result: KinaseGlo FLuc)
COc1ccc(-c2noc(CCC(=O)Nc3cccc(C)c3)n2)cc1	RORgamma inh 0.282µM, VP16 counter inconclusive
COc1ccc(C(C[N+](=O)[O-])c2c(C)[nH]n(-c3ccccc3)c2=O)cc1 (stereo not drawn)	RORgamma inh 13µM, VP16 counter inconclusive (no result: KinaseGlo FLuc)
O=C(c1ccccc1)N1CCc2ccccc21	VP16 counter inconclusive
COc1ccc(NC(=O)CC2Oc3ccccc3NC2=O)c(OC)c1 (stereo not drawn)	none (no result: KinaseGlo FLuc)
O=C(NCc1ccc(Cl)cc1)C1CCN(c2nnc(N3CCCC3=O)s2)CC1	none (no result: KinaseGlo FLuc)
COc1cc2c(cc1OC)C(C)=NCC2	none
O=C(N/N=C/C=C\c1ccccc1)c1cnccn1	none
Cc1ccccc1OCCNC(=S)Nc1ccccc1	RORgamma inh 3.2µM, VP16 counter 5.6µM
CCOC(=O)CSc1nc(Nc2ccc3c(c2)OCO3)c2ccccc2n1	none
CCOC(=O)Cn1c(=NC(=O)c2cc(-c3cccs3)nc3ccccc23)sc2cc(S(N)(=O)=O)ccc21	RORgamma inh 16µM, VP16 counter 11µM
CCc1c(O)c(/C(C)=N\O)c(=O)n(-c2ccccc2)c1-c1ccccc1	RORgamma inh inconclusive, VP16 counter 35µM
COc1ccc(C(=O)C2CCCN(C(=O)Cn3nc(C)cc3C)C2)cc1F (stereo not drawn)	none (no result: KinaseGlo FLuc)
COc1n[nH]c(C(=O)Nc2cc(Cl)ccc2Cl)c1[N+](=O)[O-]	RORgamma inh inconclusive, VP16 counter inconclusive
CCOc1ccc(C(=O)NC(=S)Nc2ncccc2C)cc1[N+](=O)[O-]	none
Cc1ccc(C(=O)NC(=S)N2CCN(C(=O)OC(C)(C)C)CC2)cc1Br	RORgamma inh 0.63µM, VP16 counter 1.1µM
Cn1cccc1C(=O)N1CCC2(CC1)CCN(c1ccccn1)CC2	none
O=C(Nc1nc2ccccc2s1)c1cc2c(s1)-c1ccccc1OC2	VP16 counter inconclusive
O=C(CNc1cccc2ccccc12)N/N=C/c1ccc(C(=O)O)cc1	none
Oc1ccc(O)c(Cc2nc3ccccc3[nH]2)c1	RORgamma inh 16µM
CC1(C)NC(=O)N(CC(=O)OCC(=O)Nc2cccc(S(N)(=O)=O)c2)C1=O	none
CCOC(=O)N1CCN(S(=O)(=O)N2CCCC(C(=O)NCCCN3CCCCC3CC)C2)CC1 (stereo not drawn)	none (no result: KinaseGlo FLuc)
CN(C)c1ccc(C(=O)c2ccccc2)cc1	none
COc1cccc(-c2nnc(-c3ccc(C)o3)o2)c1	RORgamma inh 11µM, VP16 counter inconclusive
S=C(Nc1ccccc1)N1CCc2ccccc21	RORgamma inh 11.2µM, VP16 counter 15.8µM (no result: KinaseGlo FLuc)
CCOC(=O)C1CCN(c2c([N+](=O)[O-])c(C(Cl)Cl)nn2-c2ccccc2)CC1	none
CN(C(=S)NC(=O)c1ccccc1Br)C1CCCCC1	RORgamma inh 0.891µM, VP16 counter 3.16µM
O=C(N/N=C/c1cccc2ccccc12)c1ccccc1Cl	none (no result: KinaseGlo FLuc)
Cc1cccc(C)c1N1C(=O)CC(N(O)c2ccccc2)C1=O (stereo not drawn)	RORgamma inh 11.2µM
CCOc1ccc(N2C(=O)CC(Sc3ncccn3)C2=O)cc1 (stereo not drawn)	RORgamma inh inconclusive, VP16 counter inconclusive
COC(=O)[C@@H]1CCCN1Cc1nc(Cc2ccccc2F)no1	none
C=CCn1c(C(CCCC)CC(O)COCCC)n[nH]c1=S (stereo not drawn)	RORgamma inh 7.1µM, VP16 counter inconclusive
COC(=O)c1cc(S(=O)(=O)N2CCC(c3cc(OC)ccc3OC)C2)c[nH]1 (stereo not drawn)	VP16 counter inconclusive (no result: KinaseGlo FLuc)
O=C(CSc1ccc2nnc(CCNC(=O)c3ccc(F)cc3)n2n1)NCc1ccco1	none (no result: KinaseGlo FLuc)
Cc1c(C(=O)N/N=C/C(C)C)[nH]c2ccc([N+](=O)[O-])cc12	RORgamma inh inconclusive, VP16 counter inconclusive
CC1(C(=O)NCC2CCCO2)Oc2cccnc2NC1=O (stereo not drawn)	none
COCC(=O)Nc1nc(-c2ccccc2)c(C)s1	none
COc1ccc(NC(=O)C2CCCN2C(=O)Oc2ccccc2)cc1 (stereo not drawn)	none

Assay outcomes: PubChem BioAssay, National Center for Advancing Translational Sciences (NCATS)
